PubChem BioAssay (Tox21)
Results filed as inconclusive are left out. Activity calls are given as the source filed them. Unless noted, calls come from the whole dose curve.

Assays:
[1] = Nuclear factor erythroid 2-related factor 2/antioxidant responsive element (Nrf2/ARE) small molecule agonists: qHTS cell viability counter screen in human keratinocytes (AID 1919968; active = well fitted cell-killing curve with a large enough effect in the repeat runs; note: nearly all actives have a fitted effect of over 55% in size; note: potency is the fitted concentration of half-maximal effect)
Method in brief: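 KeratinoSens HaCaT cells, 1,500/well, preincubated 5 h, then exposed to compounds in DMSO for 23 h at 37 C/5% CO2. Viability read as CellTiter-Fluor fluorescence after 1 h, in the same wells as the ARE-luciferase read.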

[2] = Nuclear factor erythroid 2-related factor 2/antioxidant responsive element (Nrf2/ARE) small molecule agonists: luciferase reporter gene qHTS assay in human keratinocytes (AID 1919969); note: nearly all actives have a fitted effect of over 35% in size; note: potency is the fitted concentration of half-maximal effect
[3] = molecular target: Gonadotropin-releasing hormone receptor (Homo sapiens) (UniProt P30968); assay: Human gonadotropin-releasing hormone receptor (GnRHR) small molecule agonists, calcium flux assay in GnRHR-HEK293 cells (AID 1920063); note: nearly all actives have a fitted effect of over 35% in size
Sequence of Gonadotropin-releasing hormone receptor (Homo sapiens) (P30968 whole entry, looked up): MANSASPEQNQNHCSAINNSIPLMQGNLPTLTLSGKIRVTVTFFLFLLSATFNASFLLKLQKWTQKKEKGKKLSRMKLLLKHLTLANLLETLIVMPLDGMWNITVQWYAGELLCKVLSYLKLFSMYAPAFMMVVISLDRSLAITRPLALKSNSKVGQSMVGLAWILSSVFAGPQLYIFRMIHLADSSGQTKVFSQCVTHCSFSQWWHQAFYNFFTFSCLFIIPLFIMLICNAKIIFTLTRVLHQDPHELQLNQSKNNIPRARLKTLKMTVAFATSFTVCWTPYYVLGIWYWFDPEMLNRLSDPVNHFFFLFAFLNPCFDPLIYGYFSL
Method in brief: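 HEK293 cells stably expressing human GnRHR were dye-loaded for 1 h at 37 C. Compound was added in agonist mode and fluorescence (Ex/Em 480/540) recorded kinetically for 3 min. Fifteen concentrations, triplicates.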

[4] = G protein-coupled receptor (GPCR) small molecule agonists, calcium flux assay: HEK293 wild type cell line counter screen (AID 1920065)
Method in brief: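 Wild-type HEK293 cells plated 18 h, loaded with calcium dye 1 h at 37 C, then compounds added in agonist mode (ATP as positive control). Kinetic fluorescence Ex/Em 480/540 recorded 3 min at 1 sec intervals; 15 concentrations, triplicate.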

[5] = p53 small molecule agonists, cell-based qHTS assay with human liver microsomes (AID 1963577);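 note: p53 response element beta-lactamase reporter cells with liver microsomes plus NADPH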
Method in brief: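 HLM-supplemented p53RE-bla reporter assay: 16 h compound exposure at 37 C, microsomes and NADPH each 0.5 mg/mL final, read by fluorescence intensity.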

[6] = p53 small molecule agonists, cell-based qHTS assay with rat liver microsomes (AID 1963578)
Method in brief: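 Quantitative HTS of the Tox21 10K library: p53RE-bla cells, rat liver microsomes plus NADPH at 0.5 mg/mL final each, 16 h at 37 C, beta-lactamase fluorescence detection.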

[7] = p53 small molecule agonists, cell-based qHTS assay with rat liver microsomes: qHTS cell viability counter screen (AID 1963580); note: nearly all actives have a fitted effect of over 45% in size
Method in brief: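 p53RE-bla HCT-116 cells were exposed 16 h at 37 C to compounds with rat liver microsomes (0.5 mg/mL) and NADPH (0.5 mg/mL). Viability was measured in the same wells as ATP content by CellTiter-Glo luminescence.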

[8] = p53 small molecule agonists, cell-based qHTS assay: qHTS cell viability counter screen (AID 1963581); note: nearly all actives have a fitted effect of over 45% in size
Method in brief: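 p53RE-bla HCT-116 cells, compounds added 5 h after plating and incubated 16 h at 37 C. Cytotoxicity measured in the same wells as intracellular ATP by CellTiter-Glo luminescence after 30 min at room temperature.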

[9] = p53 small molecule agonists, cell-based qHTS assay (AID 1963582; active = well fitted activation curve with a large enough effect in the signal ratio in the repeat runs, not every such curve was filed as active; the % refers to the signal ratio)
Method in brief: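 p53RE-bla reporter cells, compounds added in DMSO after 5 h plating, incubated 16 h at 37 C. Beta-lactamase read via 2 h room-temperature LiveBLAzer B/G FRET substrate, fluorescence intensity.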

[10] = molecular target: 5-hydroxytryptamine receptor 2A (Homo sapiens) (UniProt P28223); assay: 5-hydroxytryptamine receptor 2A (HTR2A) small molecule agonists, cell-based qHTS assay (AID 1963587); note: nearly all actives have a fitted effect of over 30% in size
Sequence of 5-hydroxytryptamine receptor 2A (Homo sapiens) (P28223 whole entry, looked up): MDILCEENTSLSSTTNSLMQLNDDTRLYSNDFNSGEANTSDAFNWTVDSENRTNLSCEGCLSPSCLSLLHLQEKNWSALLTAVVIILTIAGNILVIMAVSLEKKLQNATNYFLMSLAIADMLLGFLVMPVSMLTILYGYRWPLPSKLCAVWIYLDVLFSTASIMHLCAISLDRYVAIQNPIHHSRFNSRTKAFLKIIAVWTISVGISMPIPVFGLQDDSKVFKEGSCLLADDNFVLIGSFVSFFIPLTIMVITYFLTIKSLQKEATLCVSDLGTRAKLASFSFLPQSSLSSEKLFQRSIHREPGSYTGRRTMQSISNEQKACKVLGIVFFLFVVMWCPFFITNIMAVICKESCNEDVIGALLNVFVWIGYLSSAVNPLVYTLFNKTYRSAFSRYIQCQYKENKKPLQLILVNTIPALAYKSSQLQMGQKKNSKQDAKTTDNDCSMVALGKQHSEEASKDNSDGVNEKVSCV
Method in brief: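 CHO cells stably expressing human HTR2A, plated 18 h, loaded with calcium dye 1 h at 37 C. Agonist mode: compounds added and intracellular calcium fluorescence recorded kinetically for 2 min at 1 sec intervals.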

[11] = molecular target: Muscarinic acetylcholine receptor M1 (Homo sapiens) (UniProt P11229); assay: Cholinergic receptor muscarinic 1 (CHRM1) small molecule antagonists, cell-based qHTS assay (AID 1963588); note: nearly all actives have a fitted effect of over 40% in size
Sequence of Muscarinic acetylcholine receptor M1 (Homo sapiens) (P11229 whole entry, looked up): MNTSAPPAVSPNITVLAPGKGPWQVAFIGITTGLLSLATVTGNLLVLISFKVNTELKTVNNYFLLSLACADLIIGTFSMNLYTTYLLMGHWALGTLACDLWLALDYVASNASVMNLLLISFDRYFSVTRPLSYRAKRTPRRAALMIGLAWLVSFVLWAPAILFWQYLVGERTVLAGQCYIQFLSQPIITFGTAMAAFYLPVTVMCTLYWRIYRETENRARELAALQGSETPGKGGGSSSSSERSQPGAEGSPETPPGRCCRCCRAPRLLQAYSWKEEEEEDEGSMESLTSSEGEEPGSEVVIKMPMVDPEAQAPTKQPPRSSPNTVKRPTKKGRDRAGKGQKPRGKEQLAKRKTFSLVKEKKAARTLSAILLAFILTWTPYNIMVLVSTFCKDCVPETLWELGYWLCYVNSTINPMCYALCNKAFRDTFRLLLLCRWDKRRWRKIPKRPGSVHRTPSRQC
Method in brief: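 CHRM1-CHO calcium-flux assay, antagonist mode. Cells were seeded 18 h, dye-loaded 1 h at 37 C and given compound for 5 min at RT, then acetylcholine was added at 50nM. FDSS fluorescence was read 3 min; 15 concentrations, three runs.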

[12] = molecular target: Muscarinic acetylcholine receptor M1 (Homo sapiens) (UniProt P11229); assay: Cholinergic receptor muscarinic 1 (CHRM1) small molecule agonists, cell-based qHTS assay (AID 1963589); note: nearly all actives have a fitted effect of over 35% in size
Method in brief: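 CHO cells stably expressing human CHRM1 were loaded with calcium dye for 1 h at 37 C, then compound was added in agonist mode. Intracellular calcium fluorescence was followed kinetically at 1 s intervals. Fifteen concentrations were tested in three independent runs.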

[13] = cAMP Responsive Elements (CRE) small molecule antagonists, cell-based qHTS assay (AID 1963591; active = well fitted inhibition curve with a large enough effect in the signal ratio in the repeat runs, not every such curve was filed as active; the % refers to the signal ratio)
Method in brief: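 CRE-bla HEK293T cells plated 18 h, then given compound plus NKH477 at 0.25 uM final for 3 h at 37C. Beta-lactamase reporter read with LiveBLAzer B/G FRET substrate after 2 h at room temperature.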

[14] = molecular target: Beta-2 adrenergic receptor (Homo sapiens) (UniProt P07550); assay: Adrenergic beta2 receptor (ADRB2) small molecule antagonists, cell-based qHTS assay (AID 1963592); note: series mostly up to about 92 µM; nearly all actives have a fitted effect of over 50% in size
Sequence of Beta-2 adrenergic receptor (Homo sapiens) (P07550 whole entry, looked up): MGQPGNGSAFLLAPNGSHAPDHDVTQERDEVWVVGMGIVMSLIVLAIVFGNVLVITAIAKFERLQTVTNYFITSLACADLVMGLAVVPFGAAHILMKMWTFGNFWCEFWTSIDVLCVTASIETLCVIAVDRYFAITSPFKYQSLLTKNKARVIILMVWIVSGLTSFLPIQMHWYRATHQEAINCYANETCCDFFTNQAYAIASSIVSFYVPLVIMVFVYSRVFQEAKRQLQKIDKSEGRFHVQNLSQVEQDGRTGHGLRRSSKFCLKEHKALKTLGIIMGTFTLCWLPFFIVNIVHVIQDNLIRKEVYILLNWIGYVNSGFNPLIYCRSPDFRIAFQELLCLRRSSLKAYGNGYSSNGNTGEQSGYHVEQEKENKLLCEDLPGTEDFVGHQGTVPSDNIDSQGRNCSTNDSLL
Method in brief: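 Cells (CHO, stable ADRB2 overexpression) incubated 18-20hr at 37C; compounds added from DMSO; agonist mix (1nM isoproterenol, 100uM IBMX, 25uM Ro-20-1724) added; 0.5hr RT; d2-cAMP and anti-cAMP-cryptate added; 1hr RT; 665/615 nm read.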

[15] = molecular target: D(2) dopamine receptor (Homo sapiens) (UniProt P14416); assay: Dopamine D2 receptor (DRD2) small molecule agonists, cell-based qHTS assay (AID 1963594); note: nearly all actives have a fitted effect of over 35% in size
Sequence of D(2) dopamine receptor (Homo sapiens) (P14416 whole entry, looked up): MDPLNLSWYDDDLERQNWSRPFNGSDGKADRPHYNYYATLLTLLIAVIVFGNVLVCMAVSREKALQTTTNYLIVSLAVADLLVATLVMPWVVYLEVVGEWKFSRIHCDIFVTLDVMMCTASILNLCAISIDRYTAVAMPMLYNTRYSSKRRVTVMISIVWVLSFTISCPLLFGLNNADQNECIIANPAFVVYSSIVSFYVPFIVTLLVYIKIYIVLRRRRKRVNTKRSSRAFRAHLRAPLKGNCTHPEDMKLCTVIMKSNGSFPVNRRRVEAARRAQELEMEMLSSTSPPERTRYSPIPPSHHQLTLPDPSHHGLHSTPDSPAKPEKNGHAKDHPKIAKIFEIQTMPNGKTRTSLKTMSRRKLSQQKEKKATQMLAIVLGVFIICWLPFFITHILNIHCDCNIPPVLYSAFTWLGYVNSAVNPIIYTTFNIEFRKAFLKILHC
Method in brief: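 HEK293 cells stably expressing human DRD2, pre-treated with PDE inhibitor Ro20-1724 (0.1 mM final) and compound 10 min at room temperature, then stimulated with NKH477 (200nM […]) for 30 min. cAMP read by HTRF (665/620 nm).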

[16] = molecular target: D(2) dopamine receptor (Homo sapiens) (UniProt P14416); assay: Dopamine D2 receptor (DRD2) small molecule antagonists, cell-based qHTS assay (AID 1963595; active = well fitted inhibition curve with a large enough effect in the signal ratio in the repeat runs, with a control signal flat; the % refers to the signal ratio)
Method in brief: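 Antagonist mode in DRD2-HEK293 cells: after compound addition with 0.1 mM Ro20-1724, cells received quinpirole (12 nM) and NKH477 (200 nM) for 30 min at room temperature; HTRF cAMP read after 1 h detection.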

[17] = p53 small molecule agonists, cell-based qHTS assay with human liver microsomes: qHTS cell viability counter screen (AID 1963579); note: nearly all actives have a fitted effect of over 45% in size
Method in brief: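 Viability of p53RE-bla cells is measured as CellTiter-Glo luminescence following a 16 h, 37 C incubation with compound, liver microsomes from human donors and NADPH.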

[18] = molecular target: 5-hydroxytryptamine receptor 2A (Homo sapiens) (UniProt P28223); assay: 5-hydroxytryptamine receptor 2A (HTR2A) small molecule antagonists, cell-based qHTS assay (AID 1963586); note: nearly all actives have a fitted effect of over 45% in size; note: potency is the fitted concentration of half-maximal effect
Method in brief: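 Antagonist-mode intracellular calcium assay: DOI (4 nM) added after 5 min compound pre-incubation at room temperature to dye-loaded HTR2A-CHO cells. Fluorescence followed for 3 min, sampled every second.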

[19] = molecular target: Beta-2 adrenergic receptor (Homo sapiens) (UniProt P07550); assay: Adrenergic beta2 receptor (ADRB2) small molecule agonists, cell-based qHTS assay (AID 1963593);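 note: CHO cells stably overexpressing human ADRB2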
Method in brief: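 CHO cells stably over-expressing ADRB2 were plated overnight at 37C, then dosed with compounds plus a stimulation mix containing 100uM IBMX and 25uM Ro-20-1724 for 0.5hr at room temperature. cAMP was measured by HTRF competition, 1hr.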

[20] = cAMP Responsive Elements (CRE) small molecule agonists, cell-based qHTS assay (AID 1963590)
Method in brief: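 CRE-bla HEK 293T cells, 2,000/well in DMEM with 10% dialyzed FBS and 25 mM HEPES, pre-incubated 18 h at 37 C, then exposed to compound 3 h at 37 C. Beta-lactamase reporter read with LiveBLAzer B/G FRET substrate after 2 h at room temperature.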
% is set by controls: 0 for no effect and ±100 for the full control effect.

O=[N+]([O-])c1cc(Cl)c(Cl)c(Cl)c1Cl
active: Potency [2] 48.4 µM
inactive: Potency [1] | Potency [3] | outcome [4] | Potency [5] | Potency [6] | Potency [7] | Potency [8] | Potency [9] | Potency [10] | Potency [11] | Potency [12] | Potency [13] | Potency [14] | Potency [15] | Potency [16]

Oc1cn2c(n1)Nc1ccc(Cl)c(Cl)c1C2
inactive: activity change, negative = cytotoxicity [1] -5.95% [at 19 µM] | activity, positive = activation [2] -4.99% [at 19 µM] | activity change [3] -1.21% [at 11.8 µM, active compounds read high] | activation [4] 0.199% [at 11.8 µM] | activation [5] -4.43% [at 13.5 µM] | activation [6] -0.253% [at 13.6 µM] | activity change, negative = cytotoxicity [17] -1.56% [at 13.5 µM] | activity change, negative = cytotoxicity [8] -7.7% [at 13.5 µM] | activation [9] 2.32% [at 13.5 µM] | activity, negative = inhibition [18] 4.4% [at 12.7 µM] | activation [10] 4.55% [at 15.9 µM] | activity, negative = inhibition [11] -10.4% [at 12.6 µM] | activation [12] -0.629% [at 15.8 µM] | activity change, negative = inhibition [14] 8.99% [at 19 µM] | Potency [19] | activation [15] 1.31% [at 19 µM] | activity change, negative = inhibition [16] -3.31% [at 18.9 µM]

O=C(CCCN1CCN(c2ccccn2)CC1)c1ccc(F)cc1
inactive: Potency [1] | Potency [2] | Potency [3] | outcome [4] | Potency [5] | Potency [6] | Potency [8] | Potency [9] | Potency [10] | Potency [11] | Potency [12] | Potency [20] | Potency [13]

CCCCOCCOC(=O)COc1cc(Cl)c(Cl)cc1Cl
inactive: Potency [1] | Potency [2] | Potency [3] | outcome [4] | Potency [5] | Potency [6] | Potency [17] | Potency [9] | Potency [10] | Potency [12] | Potency [13] | Potency [14] | Potency [15] | Potency [16]
active: Potency [18] 9.42 µM

CCCOC(=O)c1ccc(O)cc1
active: Potency [2] 27.3 µM
inactive: Potency [1] | Potency [3] | outcome [4] | Potency [5] | Potency [6] | Potency [17] | Potency [18] | Potency [10] | Potency [11] | Potency [12] | Potency [20] | Potency [13] | Potency [15] | Potency [16]

O=C(O)C(Cc1cc(I)c(O)c(I)c1)c1ccccc1 (stereo unspecified)
inactive: Potency [1] | Potency [2] | Potency [3] | outcome [4] | Potency [5] | Potency [6] | Potency [17] | Potency [9] | Potency [10] | Potency [11] | Potency [12] | Potency [13] | Potency [14] | Potency [15]

CC(C)=CCC/C(C)=C/CC/C(C)=C/CCC(=O)OC/C=C(\C)CCC=C(C)C
inactive: Potency [1] | Potency [2] | Potency [3] | outcome [4] | Potency [6] | Potency [17] | Potency [7] | Potency [9] | Potency [18] | Potency [10] | Potency [11] | Potency [12] | Potency [13] | Potency [14] | Potency [15] | Potency [16]

Nc1ccc(Cl)c([N+](=O)[O-])c1
inactive: Potency [1] | Potency [3] | outcome [4] | Potency [5] | Potency [17] | Potency [7] | Potency [18] | Potency [10] | Potency [11] | Potency [12] | Potency [13] | Potency [14] | Potency [19] | Potency [15] | Potency [16]
active: Potency [2] 54.5 µM

C[N+](C)(C)CCOC(=O)CCC(=O)OCC[N+](C)(C)C
inactive: Potency [1] | Potency [2] | Potency [3] | Potency [5] | Potency [6] | Potency [17] | Potency [7] | Potency [8] | Potency [9] | Potency [13] | Potency [14] | Potency [15] | Potency [16]

CCCCCCCC/C=C/C(=O)O
inactive: Potency [1] | Potency [2] | Potency [3] | outcome [4] | Potency [6] | Potency [17] | Potency [7] | Potency [9] | Potency [18] | Potency [10] | Potency [11] | Potency [13] | Potency [14] | Potency [15] | Potency [16]

N=C1C=CC(=C(c2ccc(N)cc2)c2ccc(N)cc2)C=C1
inactive: Potency [3] | outcome [4] | Potency [5] | Potency [6] | Potency [17] | Potency [8] | Potency [10] | Potency [11] | Potency [12]
active: Potency [1] 27.3 µM | Potency [2] 61.1 µM | Potency [18] 8.4 µM

CC(C(O)c1ccc(O)cc1)N1CCC(Cc2ccccc2)CC1 (stereo unspecified)
active: Potency [18] 16.3 µM
inactive: Potency [1] | Potency [2] | Potency [3] | outcome [4] | Potency [5] | Potency [6] | Potency [7] | Potency [8] | Potency [9] | Potency [10] | Potency [12] | Potency [20] | Potency [13] | Potency [16]

NS(=O)(=O)c1cc(C(=O)NN2C[C@H]3[C@H]4CCC(C4)[C@H]3C2)ccc1Cl
inactive: Potency [1] | Potency [2] | Potency [3] | outcome [4] | Potency [5] | Potency [6] | Potency [17] | Potency [8] | Potency [10] | Potency [11] | Potency [12] | Potency [14] | Potency [19] | Potency [15]

O=C1c2ccccc2C(=O)C1c1ccc(Br)cc1
inactive: Potency [1] | Potency [2] | Potency [3] | outcome [4] | Potency [5] | Potency [6] | Potency [7] | Potency [8] | Potency [9] | Potency [18] | Potency [10] | Potency [12] | Potency [14] | Potency [19] | Potency [16]
